Compounds without any hit were thinned out: in the full panel of roughly 83,000, 20% have a hit.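 In brief: 96-well plates, 48 h treatment, single concentration, percent growth endpoint.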 A number with no mark means an inactive call. Activity calls are given as the source filed them. Rule for the calls: active = growth percent below 10; inactive = the rest.
tested on: MOLT-4 leukemia; test: NCI-60 one-dose screen, 48 h (100 = growth as untreated, 0 = no growth, -100 = all killed); details: 10 µM unless noted

| SMILES | growth |
| --- | --- |
| CC(=O)C1=C(C)NC(NNc2ccccc2)=NC1c1ccc([N+](=O)[O-])cc1 (stereo not given) | 82.6% |
| NC(N)=NS(=O)(=O)c1ccc(N=Nc2c(N)nn(-c3ccc([N+](=O)[O-])cc3[N+](=O)[O-])c2N)cc1 | 99.4% |
| NCCNC(=O)c1cccc(COc2ccccc2NC(=O)c2cc(Br)c(Br)[nH]2)c1 | 68.7% |
| COC(=O)CCCNCCCn1ccc2cc(NCc3cccc(-c4ccccc4)c3C)ccc21 | 49.5% |
| O=C(CCCCCCN1CC(=O)N2[C@@H](c3ccccc3Br)c3[nH]c4ccccc4c3C[C@H]2C1=O)NO | 6.43% (active) |
| CCCCOc1ccc(S(=O)(=O)N2CCN(c3nc(C)cc(N4CCOCC4)n3)CC2)cc1 | 26.1% |
| NS(=O)(=O)c1ccc(CCn2c(-c3ccc(C(=O)O)cc3)nc(-c3ccccc3)c2-c2ccccc2)cc1 | 108% |
| N#C/C(=N\Nc1ccc(F)cc1)C(=O)Nc1cc(-c2ccccc2)nn1-c1ccccc1 | 21.9% |
| Cn1c2nc3ccccc3c-2cc2ccccc21 | 21.5% |
| NS(=O)(=O)c1nnc(/N=C/c2c(O)[nH]c3ccccc23)s1 | 126% |
| NC(=O)c1c(NC(=O)c2ccc(C(F)(F)F)cc2)sc2c1CCC(=O)C2 | 4.59% (active) |
| O=C(N/N=C\c1ccc([N+](=O)[O-])cc1)c1ccc2nc(-c3ccc(Br)cc3)[nH]c2c1 | 5.71% (active) |
| C#CCN(C)CCCOc1ccc(NC(=O)CCCCCCC(=O)NO)cc1Cl | 16.9% |
| Fc1cc(F)cc(NNC(=S)c2ccccc2)c1 | 25.1% |
| Fc1ccc(-c2cn3c(-c4c[nH]c5ccc(Br)cc45)csc3n2)cc1 | 63.9% |
| CC[C@]12C=CCN3CC[C@]4(C(=C(C(=O)OC)C1)Nc1cc5c(cc14)[C@@H]1[C@H](O5)[C@@H](O)[C@@]4(CC)CC(C(=O)OC)=C5Nc6cc(O)ccc6[C@@]56CCN1C46)C32 (stereo not given in full) | 8.51% (active) |
| Cc1cc(C)cc(NC2=C(Cl)C(=O)c3nc(C)ccc3C2=O)c1 | 24.6% |
| COc1ccc2c(c1)c(-c1nn3cc(-c4ccncc4)nc3s1)cn2C | 47.2% |
| COC(=O)N1CCN(CCNCc2ccc(NC(=O)c3ccc(C)c(C#Cc4cnc5cccnn45)c3)cc2C(F)(F)F)CC1 | 8.21% (active) |
| CC(C)(O)c1cncc(-c2ccc3ncc(C#N)c(N4CCc5cc(F)c(Cl)cc54)c3c2)c1 | 5.17% (active) |
| O=C(/C=C/c1ccc(F)cc1)Nc1cccc2cccnc12 | 105% |
| C#CCN(C)CCCOc1ccc(NCc2ccc(C(=O)NO)cc2)cc1Cl | 17.3% |
| COCCOc1ccc2ncc(C#Cc3cncc(C(=O)Nc4ccc(CN5CCN(C)CC5)c(C(F)(F)F)c4)c3)n2n1 | 13.2% |
| CC(C)NC(=O)c1cc(-c2ccc(NC(=O)Nc3ccc(F)cc3)cc2)nc2cccnc12 | 133% |
| O=C1c2ccccc2C23C(=C(c4cncnc4)c4ccccc42)CCCN13 (stereo not given) | 107% |
| N#Cc1cccc(-c2cc(-c3ccc4c(c3)OCCO4)[nH]n2)c1 | 23% |
| CCC(=C(c1ccc(OCCN(C)C)cc1)c1ccc(OCCN(C)C)cc1)c1ccc(Cl)cc1 | -50.2% (active) |
| COc1ccccc1/C=C1\Oc2ccc(O)c(O)c2C1=O | 85% |
| CN1CCN(c2ccc(Nc3nc(NCCCNS(=O)(=O)c4ccccc4)c4sccc4n3)cc2)CC1 | 26% |
| Nc1nc(=O)n([C@H]2C[C@H](O)[C@@H](CO)O2)cc1C=O | 92% |

From PubChem BioAssay (NCI)
